Reference: PubChem BioAssay AID651597 (National Center for Advancing Translational Sciences (NCATS), 2012)
Hit rate of the full screen: of about 1,100 compounds, about 390 (35%) were called active. Inconclusive results (about 30%) are left out. Calls follow the shape of the dose curve; as a rule, active = well fitted inhibition curve with a large enough effect; inconclusive = small, poorly fitted or top-dose-only effect; inactive = flat fitted curve, though single readings scatter. Some of the results follow.

Molecular target: Luciferin 4-monooxygenase (Photinus pyralis) (UniProt P08659)
Assay: qHTS of Nrf2 Activators: Hit Validation in Secondary FLuc Assay; also: nearly all actives have a fitted effect of over 65% in size
Conditions: firefly luciferase inhibition counter-screen, luminescence; series mostly up to 57.5 µM; activity, negative = inhibition: at the top concentration
Summary of the method: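 Counter-screen on purified firefly luciferase with ATP and D-luciferin at Km concentrations; compounds flagged if they inhibit the enzyme, indicating possible reporter stabilization rather than ARE activation.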
% is scaled to controls: 0 for no effect and ±100 for the full control effect; potency is read from the fitted curve at half-maximal effect.

SMILES | activity, negative = inhibition | Potency
c1ccc(-c2cnc(-c3ccccc3)nn2)cc1 | – | 0.301 µM (active)
COC(=O)c1cc(S(=O)(=O)C(C)C)c(S(C)=O)s1 (stereo not given) | 1.94% (inactive) | –
Cc1nc(NC(=O)c2ccc(Br)o2)ccc1Br | – | 9.53 µM (active)
CCn1c(=N)n(CC(=O)c2ccco2)c2ccccc21 | 5.63% (inactive) | –
COc1ccccc1NC(=O)/C=C\c1ccco1 | – | 10.7 µM (active)
O=C(NCCc1c[nH]c2ccccc12)c1ccc([N+](=O)[O-])o1 | -26.1% (inactive) | –
CNC(=O)C1CCN(S(=O)(=O)c2c(C)noc2/C=C/c2ccccc2F)CC1 | 3.63% (inactive) | –
O=c1c2ccccc2oc2ccc(-c3ccc4cc[nH]c4c3)cc12 | – | 0.135 µM (active)
O=C(Nc1ccccn1)c1csc2c1CCCC2 | – | 3.01 µM (active)
CSc1ccc(-c2cc(=O)c3ccccc3o2)cc1 | – | 1.2 µM (active)
COc1cc(NC(=S)Nc2ccccn2)c(OC)cc1Cl | -25.7% (inactive) | –
FC(F)(F)c1cc(-c2ccco2)nc(NCc2ccco2)n1 | -29.3% (inactive) | –
CC1CCN(CC2C(=O)O[C@@H]3C[C@@]4(C)CCC[C@H](C)C4=C[C@H]23)CC(C)(C)C1 (stereo not given in full) | -1.7% (inactive) | –
Nc1ccccc1C=C1Cc2ccccc2C1=O | – | 0.426 µM (active)
COc1ccccc1C(=O)O/N=C(\N)c1ccc(Cl)cc1 | – | 3.38 µM (active)
Cn1c(=O)c2nc(NCc3ccccc3)sc2n(C)c1=O | 5.85% (inactive) | –
O=C(COc1cccnc1[N+](=O)[O-])Nc1cccc2ccccc12 | 2.44% (inactive) | –
CCN(CC)CCNC(=O)C(Cl)=C1C(Cl)=C(Cl)C(Cl)=C1Cl | -0.406% (inactive) | –
COc1ccc(S(=O)(=O)NCCc2csc3nc(-c4ccc(Cl)cc4)nn23)cc1C | -6.04% (inactive) | –
O=C(CSc1ccc(-c2ccco2)nn1)N1CCCCCC1 | – | 16.9 µM (active)
CC(=O)Oc1ccc(-c2nc3c(C)cccc3c(=O)o2)cc1 | -26.3% (inactive) | –
O=C1C(=Cc2ccccc2Cl)CCc2ccccc21 | – | 0.169 µM (active)
Oc1ccc(Cl)cc1/C=C/c1ccc2cccc(O)c2n1 | – | 9.53 µM (active)
O=[N+]([O-])c1cnc(Nc2ccc(Cl)cn2)c([N+](=O)[O-])c1 | 1.13% (inactive) | –

SMILES | activity, negative = inhibition | Potency
O=C(/C=C\c1ccc2c(c1)OCO2)CC1(O)C(=O)Nc2ccccc21 (stereo not given) | – | 9.53 µM (active)
C=C(NC(=O)C(=C)NC(=O)c1csc(C2=NC3c4csc(n4)C4NC(=O)c5csc(n5)C(C(C)(O)C(C)O)NC(=O)C5CSC(=N5)/C(=C/C)NC(=O)C(C(C)O)NC(=O)c5csc(n5)C3(CC2)NC(=O)C(C)NC(=O)C(=C)NC(=O)C(=C)NC(=O)C(C(C)C)NC2C=Cc3c(C(C)O)cc(nc3C2O)C(=O)OC4C)n1)C(N)=O (stereo not given) | – | 7.57 µM (active)
O=C(c1ccc(S(=O)(=O)Cc2ccccc2Cl)c([N+](=O)[O-])c1)N1CCOCC1 | -6.47% (inactive) | –
Cn1c(=O)c(C(=O)NNC(=O)c2ccccc2F)c(O)c2ccccc21 | -25.6% (inactive) | –
Cc1cc(=O)oc2cc(NC(=O)c3ccccc3Cl)ccc12 | – | 5.36 µM (active)
CCCc1cc(C(N)=O)c(NC(=O)c2ccco2)s1 | – | 3.01 µM (active)
c1ccc(N2CC3CCc4ccccc4C3=N2)cc1 (stereo not given) | – | 3.01 µM (active)
S=C(NNc1ccc2ccccc2c1)NC1CCCCC1 | – | 6.75 µM (active)
Clc1ccc(C=Cc2ccccn2)cc1 | – | 0.379 µM (active)
NC(=O)c1ccsc1NC(=O)COC(=O)[C@@H]1CCCN1C(=O)c1cccs1 | -14.2% (inactive) | –
O=[N+]([O-])c1ccccc1C=CC=NN=Cc1ccccc1O | – | 0.953 µM (active)
COc1ccc(O)c(-c2cc(-c3ccccc3Cl)[nH]n2)c1 | – | 6.01 µM (active)
C/C(=N\NC(=O)c1cccc(S(=O)(=O)N2CCCC2)c1)c1ccco1 | -17.4% (inactive) | –
Cc1ccc(S(=O)(=O)c2nc(S(C)(=O)=O)sc2N2CCN(C)CC2)cc1 | -2.83% (inactive) | –
Cc1cc(NCc2ccco2)n2c(nc3ccccc32)c1C#N | -6.56% (inactive) | –
c1ccc(-c2noc(-c3cccc4ccccc34)n2)cc1 | – | 0.953 µM (active)
Oc1ccc(NCc2cccc(OCc3ccc(F)cc3)c2)cc1 | – | 3.38 µM (active)
Cc1ccc(/C=C/C(=O)Nc2ccc([N+](=O)[O-])c(NC(=O)/C=C/c3ccc(C)o3)c2)o1 | – | 1.2 µM (active)
O=C(N/N=C/C=C/c1ccco1)c1cccc([N+](=O)[O-])c1 | -19.3% (inactive) | –
CCOC(=O)c1ccc(NC(=O)c2nc(S(=O)(=O)Cc3ccccc3)ncc2Cl)cc1 | – | 1.69 µM (active)
c1ccc(N=NC2=NN(c3ccccc3)CS2)cc1 | – | 2.13 µM (active)
O=C(CSc1nnc(-c2ccco2)c(-c2ccco2)n1)c1ccccc1 | – | 2.69 µM (active)
Cc1ccc(-c2nc(C=Nc3ccc(O)cc3)c(O)o2)cc1 | – | 2.69 µM (active)
O=C(/C=C/Nc1ccc(F)cc1)c1cccs1 | – | 0.19 µM (active)

SMILES | activity, negative = inhibition | Potency
CCNc1ccc(-c2nc(-c3ccco3)no2)cc1[N+](=O)[O-] | – | 0.19 µM (active)
Cc1nc(C)c(C(=O)N/N=C/c2ccco2)s1 | -9.17% (inactive) | –
Cc1sc(NC(=S)NC(=O)c2ccco2)c(C(N)=O)c1C | – | 1.2 µM (active)
Oc1ccc2ccccc2c1N=Nc1ccccn1 | – | 10.7 µM (active)
Cc1ccc([N+](=O)[O-])cc1NC(=O)c1ccccc1 | 5.55% (inactive) | –
CCn1c(=O)oc2cc(NC(=O)CCl)ccc21 | 1.74% (inactive) | –
C/C(=N\NC(=O)COc1ccccc1[N+](=O)[O-])c1cccs1 | – | 9.53 µM (active)
COc1ccc(C(C#N)=C2C=CC(=NO)C=C2)cc1 | – | 8.49 µM (active)
CSc1ccc(C2NN=C(c3ccccc3)S2)cc1 (stereo not given) | – | 0.0426 µM (active)
O=C(CSc1nccc(-c2cccs2)n1)Nc1ccc(F)c(Cl)c1 | 0.686% (inactive) | –
Cc1cc(Br)cn2c(Cc3ccccc3)c(-c3ccco3)nc12 | – | 9.53 µM (active)
O=C(NN=Cc1cccc([N+](=O)[O-])c1)c1cccc2ccccc12 | -21% (inactive) | –
CCCS(=O)(=O)c1nc(S(=O)(=O)c2ccc(C)cc2)c(N2CC(C)OC(C)C2)s1 (stereo not given) | -1.58% (inactive) | –
CC(/C=C(\NC(=O)c1ccccc1)C(=O)N=Nc1c(O)[nH]c2ccc(C)cc12)=C\c1ccccc1 | -11.7% (inactive) | –
O=C(Nc1ccccc1)c1cc([N+](=O)[O-])ccc1Cl | 7.81% (inactive) | –
COc1ccc([N+](=O)[O-])cc1NC(=O)c1ccco1 | -0.817% (inactive) | –
O=c1oc2ccc(Cl)cc2nc1/C=C(\O)c1ccco1 | -26.9% (inactive) | –
Cc1ccc(S(=O)(=O)CCSC(=N)N)cc1 | 4.13% (inactive) | –
S=c1[nH]nc(-c2ccco2)n1/N=C/C(Cl)=C/c1ccccc1 | – | 13.5 µM (active)
CCOc1ccsc1C(=O)NNC(=O)c1ccco1 | 4.68% (inactive) | –
FC(F)(F)c1cc(-c2cccs2)nc(-n2cc(Br)cn2)n1 | -19.9% (inactive) | –
c1coc(-c2ccnc3nc(-n4cccc4)nn23)c1 | -29.9% (inactive) | –
